Compound activity: PubChem BioAssay, ICCB-Longwood Screening Facility, Harvard Medical School
Sa growth 42C = S. aureus growth inhibition at 42 and 30 °C, primary screen, LtaS inhibitor project, RN4220, two temperatures; relative growth, % (test concentration not listed); OD600, 20 h, 42 °C; active compounds read low; actives 0.53% (n = 170,000); AID 720641, 2013;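 active = relative growth at most 50% at the other temperature and 20+ points below 30 °C, or under 10% at both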
S aureus helic = inhibitors of S. aureus replicative helicase, primary screen, biochemical, fluorescence unwinding readout; actives 0.05% (n = 120,000); replicative DNA helicase (DnaC/DnaB), Staphylococcus aureus; purified S. aureus helicase, fluorescence unwinding assay; inhibition, % (test concentration not listed); AID 485395, 2010; in the data active = inhibition above about 25%, passing the limit was not always enough
Large screens that a line does not name were inactive; ! = not confirmed by another sample. This is a sample that favours compounds with a hit; in the whole collection about 0.52% have one here.

CC12NCCC1(C)c1ccccc1N2 (stereo unspecified)	none
CC(=O)Nc1ccc(OP2(=O)COc3ccccc3OC2)cc1	none
CN(C)CCC(=O)c1ccccc1	none
COc1cc(/C=C/c2nc3ccccc3c(=O)n2-c2ccc(Br)c(C)c2)ccc1O	none (no result: S aureus helic)
CC(O)CN1CC2CC(C1)c1cccc(=O)n1C2 (stereo unspecified)	none
NCCc1nc2ccccc2[nH]1	none
O=S(=O)(c1ccc(Cl)cc1)N1CCCCC1c1cccnc1 (stereo unspecified)	none
CC(C#N)N1CCN(c2ccc(F)cc2)CC1 (stereo unspecified)	none
N#CC(C#N)=Cc1cccc(OC(F)F)c1	none
C[N+](C)(C)CC1CCCC1O (stereo unspecified)	none
Cc1ccc(C(c2c(O)[nH]c(=O)[nH]c2=O)N2CCCC2)cc1 (stereo unspecified)	none
CCOP(=S)(Nc1cccc(F)c1)OCC	none
COc1ccccc1CN1CCN(Cc2ccccc2OC)CC1	none
CCOC(=O)c1c(C)n(Cc2ccccc2)c2ccc(O)cc12	none
Oc1cc2c(cc1CN1CC=C(c3ccccc3)CC1)OCO2	none
Cc1ccc(S(=O)(=O)Nc2c(C(=O)NCc3ccco3)c3nc4ccccc4nc3n2Cc2ccco2)cc1	none
CSc1nc2ccccc2c(=O)n1-c1ccc(F)cc1F	none
C1=C(c2c[nH]c3ccccc23)CCN(Cc2ccccc2)C1	Sa growth 42C -0.9
FCCOc1ccc(OCCF)cc1	none
O=c1oc2ccccc2n1CN1CC=C(c2ccccc2)CC1	none
COc1ccc(CN2CCN(C)CC2)cc1Br	none
O=C1C=Cc2ccc3c4c(ccc1c24)C=CC3=O	S aureus helic 48
CN(C)[C@@H]1C(=O)C(C(N)=O)=C(O)[C@@]2(O)C(=O)C3=C(O)c4c(O)cccc4[C@@](C)(O)[C@H]3[C@H](O)[C@@H]12	Sa growth 42C -0.6 (no result: S aureus helic)
O=C(O)c1ccccc1C(=O)Nc1cccc2ccccc12	none (no result: Sa growth 42C)
Clc1ccc(COC(Cn2ccnc2)c2ccc(Cl)cc2Cl)c(Cl)c1 (stereo unspecified)	Sa growth 42C 0.0! (no result: S aureus helic)
CC(=O)[O][Hg][c]1ccccc1	Sa growth 42C -0.7 (no result: S aureus helic)
Clc1ccc(CON=C(Cn2ccnc2)c2ccc(Cl)cc2Cl)c(Cl)c1	Sa growth 42C 0.0 (no result: S aureus helic)
CN1CC=C(c2c[nH]c3ccccc23)CC1	none
N#Cc1ccc(NC(=O)CON2C(=O)CCC2=O)cc1Cl	none
Oc1cc(Cl)ccc1Oc1ccc(Cl)cc1Cl	Sa growth 42C -0.7 (no result: S aureus helic)
N#CCCn1cc(C(=O)Nc2ccccc2)c(-c2ccc3c(c2)OCCO3)n1	none
Cc1ccc(-n2cccc2C=C2C(=O)NC(=O)NC2=O)cc1Cl	none
BrCc1ccc2nsnc2c1	none
CC(=O)N1CCCCC1c1cccnc1.O=[N+]([O-])O.[Ag] (stereo unspecified)	Sa growth 42C 5.0
CCCCCCCCCCCCCCCC[n+]1ccccc1	Sa growth 42C -0.8 (no result: S aureus helic)
COc1ccc(C(CN(C)C)C2(O)CCCCC2)cc1 (stereo unspecified)	Sa growth 42C 0.0! (no result: S aureus helic)
N#CC(C#N)=NNc1ccc(-n2ccc(C(F)(F)F)n2)cc1	Sa growth 42C -0.4
CCN1C(=O)N(c2ccccc2)P(=S)(N2CCCC2)c2cc3c(cc21)OCCO3 (stereo unspecified)	none
COc1ccc(CN(C)CCc2ccc(OC)c(OC)c2)cc1	none
C[CH2][Hg][S]c1ccccc1C(=O)O	Sa growth 42C -0.5 (no result: S aureus helic)
CN(C)[C@@H]1C(=O)C(C(N)=O)=C(O)[C@@]2(O)C(=O)C3=C(O)c4c(O)ccc(Cl)c4[C@@](C)(O)[C@H]3C[C@@H]12	Sa growth 42C -0.1 (no result: S aureus helic)
CCOC(=O)c1c(-c2ccccc2)n(Cc2ccccc2)c2ccc(O)c(CN(C)C)c12	Sa growth 42C -0.9
